Screens: PubChem, National Center for Advancing Translational Sciences (NCATS)
This is a sample that favours compounds with a hit; in the whole collection about 1.2% have one here.
GLA spleen mod: qHTS Assay for Inhibitors and Activators of Human alpha-Galactosidase From Spleen Homogenate | Alpha-galactosidase A (Homo sapiens), P06280 | human spleen homogenate, 4MU-alpha-Gal fluorescence, 40 min | Potency, µM (titrated, usually from 80 µM), usual class: inhibitors | 0.008% of 240,000 active | AID 2107, 2009
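Spleen homogenate 1 ug + cpd (titration) + 4-MU-alpha-D-galactopyranoside 1 mM; 37C 40 min; 50 mM citrate/phosphate pH 5.0, 0.01% Tween-20; stop pH 10; fluorescence 365/440; AC50 via Hill.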
HTT ATP protect: qHTS Multiplex Assay to Identify Dual Action Probes in a Cell Model of Huntington: Cytoprotection (ATP). 0.14% of 230,000 active. Potency, µM (titrated, usually from 56.4 µM), actives largely listed as activators. PC12 HTT-Q103 induced, cytoprotection, ATP luminescence, 40 h. AID 1471, 2008; further: nearly all actives have a fitted effect of over 45% in size
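Cells were plated at 1500 per well in phenol red-free DMEM with 5% equine and 5% calf serum. Tebufenozide (100 nM final) and compounds were added, then ATPlite reagent, and luminescence was read.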
HttQ103 aggreg: qHTS Multiplex Assay to Identify Dual Action Probes in a Cell Model of Huntington: Aggregate Formation (GFP); PC12 HttQ103-GFP aggregates, Acumen cytometry, 40 h; Potency, µM (series often up to 46.1 µM), usual class: inhibitors; 1.1% of 220,000 active; AID 1688, 2009; further: nearly all actives have a fitted effect of over 60% in size
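Using laser scanning cytometry, GFP-positive aggregates were counted after lysis of PC12 cells induced with 100 nM tebufenozide to express HTT exon 1 Q103–GFP. Compounds were tested in titration.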
GLA inh pH 4.5: qHTS Assay for Inhibitors of Human alpha-Galactosidase at pH 4.5 | Alpha-galactosidase A (Homo sapiens), P06280 | 230,000 tested, under 10 active | activity change, negative = inhibition, % at 105 µM | purified enzyme, 4-MU-alpha-Gal fluorescence, pH 4.5
Target sequence (P06280 whole entry, looked up): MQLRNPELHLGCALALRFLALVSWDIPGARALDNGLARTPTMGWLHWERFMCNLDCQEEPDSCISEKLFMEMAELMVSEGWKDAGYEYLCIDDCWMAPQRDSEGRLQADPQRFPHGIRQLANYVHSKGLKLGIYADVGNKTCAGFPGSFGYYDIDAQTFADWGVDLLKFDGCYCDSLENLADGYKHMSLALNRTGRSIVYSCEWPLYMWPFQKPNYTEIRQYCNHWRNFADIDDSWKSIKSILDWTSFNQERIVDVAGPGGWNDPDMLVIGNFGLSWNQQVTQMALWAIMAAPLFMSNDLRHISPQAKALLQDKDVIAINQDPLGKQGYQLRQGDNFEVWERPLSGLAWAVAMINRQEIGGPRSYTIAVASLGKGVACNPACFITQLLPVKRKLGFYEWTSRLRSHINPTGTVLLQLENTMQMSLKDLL
Large screens that a line does not name were inactive; ! = a repeat was not active. The call rests on the fitted dose curve; in most records, active means well fitted curve in the direction sought with a large enough effect; inconclusive means small, poorly fitted or top-dose-only effect, or another doubt; inactive means no such curve, though single readings can be large; an effect the other way counts as inactive or inconclusive.

Cc1ccc(S(=O)(=O)NCl)cc1	none (no result: GLA spleen mod, GLA inh pH 4.5)
O=C(NC(Nc1nc2ccc([N+](=O)[O-])cc2s1)(C(F)(F)F)C(F)(F)F)c1ccccc1Cl	HttQ103 aggreg 0.316µM
[O][C@H]1[C@@H](O)[C@@H](CO)O[C@@H](O[C@@H]2[C@@H]3OC[C@H]2O[C@H](O[C@@H]2[C@@H](O)[C@H](C[C@@H]4[C@@H]5OC[C@H]4O[CH][C@@H]5O)O[C@H](CO)[C@@H]2OS(=O)(=O)O)[C@@H]3OS(=O)(=O)O)[C@@H]1O	none (no result: HTT ATP protect, HttQ103 aggreg)
CCOC(=O)Nc1sc2c(c1C(=O)OCC)CCC2	none
COc1ccc(Br)cc1C(C[N+](=O)[O-])c1c(N)n(C)c(=O)n(C)c1=O (configuration not stated)	HttQ103 aggreg 4µM
O=C(O)CCC(=O)N1N=C(c2c(-c3ccccc3)c3cc(Cl)ccc3[nH]c2=O)CC1c1cccs1 (configuration not stated)	HTT ATP protect 2.8µM
CC1(C)CC1C(=O)Nc1ccc([N+](=O)[O-])cc1Br (configuration not stated)	none
Cc1cc(-c2ccc(N=Nc3c(S(=O)(=O)O)cc4cc(S(=O)(=O)O)cc(N)c4c3O)c(C)c2)ccc1N=Nc1c(S(=O)(=O)O)cc2cc(S(=O)(=O)O)cc(N)c2c1O	HttQ103 aggreg 0.02µM (no result: GLA spleen mod, GLA inh pH 4.5)
N#Cc1c2ccc(O)cc2n2ccccc12	HttQ103 aggreg 10µM
CSc1nc(N)nc(SCCS(=O)(=O)c2ccc(Cl)cc2)c1C#N	HttQ103 aggreg 10µM
COc1ccc(CCNC(=O)c2ccc(CN3CCC(Cc4ccccc4)CC3)cc2)cc1OC	none
Cc1ccc(C(=O)NNC(=O)CCCN2C(=O)/C(=C/c3ccccc3Cl)SC2=S)cc1	HttQ103 aggreg 35µM (no result: HTT ATP protect)
O=C(NCc1ccco1)c1ccccc1NS(=O)(=O)c1ccc(Br)s1	HttQ103 aggreg 18µM
CC1=CC(C)=Nc2ccc(C)cc2N1	HTT ATP protect inconclusive, HttQ103 aggreg 0.89µM!
N#Cc1cc([N+](=O)[O-])cnc1N(CCO)CCO	HttQ103 aggreg 12.6µM
CCOC(=O)c1c(C)oc2ccc(OC(=O)COc3c(F)c(F)c(F)c(F)c3F)cc12	HttQ103 aggreg 13µM (no result: HTT ATP protect)
COc1ccccc1C(=O)Nc1nc(-c2ccc(S(=O)(=O)N3CCOCC3)cc2)cs1	HttQ103 aggreg 2.51µM
Fc1ccc(Nc2ncncc2-c2ccccc2C(F)(F)F)cc1	none (no result: HttQ103 aggreg, GLA inh pH 4.5)
O=C(O)C1CC[C@@](C(=O)O)(c2ccccc2)c2ccccc21 (some centres not stated)	none (no result: HTT ATP protect, HttQ103 aggreg)
O=C(N[C@H]1CCCc2ccccc21)O[C@@H]1C(=O)c2cc(Br)ccc2O[C@H]1c1ccc2c(c1)OCO2	none (no result: HttQ103 aggreg)
CCN(CC)c1ccc2cc(-c3nnc(-c4ccccc4)o3)c(=O)oc2c1	HttQ103 aggreg 7.1µM
S=C(NCCc1ccccc1)Nc1cccc2cnccc12	HttQ103 aggreg 3.5µM
Cc1ccc2nc(Cl)c3nnnn3c2c1	HttQ103 aggreg 3.5µM
C=CCn1c(NCCO)nc2c1c(=O)n(C)c(=O)n2C	HttQ103 aggreg 25µM
Cc1cc(Nc2cccc(F)c2)nc(-c2ccccc2O)n1	HttQ103 aggreg 25µM
CCCCC/C=C\C/C=C\C/C=C\C/C=C\CCCC(=O)O[C@@H](CO)COC(=O)CCCCCCCCCCCCCCCCC	none (no result: HttQ103 aggreg)
COCCn1nc2cc(C(=O)NCc3cc(C(F)(F)F)cc(C(F)(F)F)c3)ccc2c1OC	HTT ATP protect 0.71µM
CCCCCCCCCCCCCCCC(=O)OC[C@H](O)[C@H]1OC[C@@H](O)[C@@H]1O	none (no result: GLA spleen mod, GLA inh pH 4.5)
CCCNC(=O)OC[C@@H]1O[C@H](CCO/N=C(\C)CCN2CCc3nc(CC)c(CC)cc3C2)C=C[C@@H]1Oc1ccc(OC)cc1	none (no result: HttQ103 aggreg, GLA inh pH 4.5)
COc1cc2cc3c4c(cc(OC)c(OC)c4c2cc1OC)CCN3C	GLA spleen mod inconclusive (no result: HttQ103 aggreg)
O=C(Nc1ccccc1F)Nc1cc(S(=O)(=O)N2CCOCC2)ccc1N1CCCC1	none
COc1ccc(C(=O)N2c3cc4c(cc3C(C)=CC2(C)C)OCO4)cc1	HttQ103 aggreg 11µM
O=S(=O)(Nc1ccc(Cc2ccncc2)cc1)c1ccc(Cl)c(Cl)c1	HttQ103 aggreg 11µM
COc1ccc2c(c1)C(=O)[C@@H](OC(=O)NCCOc1ccccc1)[C@H](c1ccc(OC)c(Br)c1)O2	none (no result: HttQ103 aggreg)
O=P(O)(O)OP(=O)(O)OP(=O)(O)O	none (no result: GLA spleen mod, GLA inh pH 4.5)
O=C1CC2(CCCC2)CC(=O)N1c1ccccc1	none
CC(C)C[C@H](NC(=O)CNC(=O)[C@H](C)NC(=O)[C@H](CC(C)C)NC(=O)[C@H](CCCNC(=N)N)NC(=O)[C@H](Cc1cnc[nH]1)NC(=O)[C@@H](NC(=O)[C@@H](NC(=O)[C@@H]1CSSC[C@H](NC(=O)[C@@H](N)CO)C(=O)N[C@@H](CC(N)=O)C(=O)N[C@@H]([C@@H](C)O)C(=O)N[C@@H](C)C(=O)N[C@@H]([C@@H](C)O)C(=O)N1)C(C)C)[C@@H](C)O)C(=O)N[C@@H](CC(C)C)C(=O)N[C@@H](CO)C(=O)N[C@@H](CCCNC(=N)N)C(=O)N[C@@H](CO)C(=O)NCC(=O)NCC(=O)N[C@H](C(=O)N[C@H](C(=O)N[C@@H](CCCCN)C(=O)N[C@@H](CC(=O)O)C(=O)N[C@@H](CC(N)=O)C(=O)N[C@@H](Cc1ccccc1)C(=O)N[C@H](C(=O)N1CCC[C@H]1C(=O)N[C@H](C(=O)N[C@@H](CC(N)=O)C(=O)N[C@H](C(=O)NCC(=O)N[C@@H](CO)C(=O)N[C@@H](CCCCN)C(=O)N[C@@H](C)C(=O)N[C@@H](Cc1ccccc1)C(N)=O)C(C)C)[C@@H](C)O)C(C)C)C(C)C)C(C)C	none (no result: HTT ATP protect, HttQ103 aggreg, GLA inh pH 4.5)
Cc1ccc(S(=O)(=O)C2C(=O)N(C)C3(C)CC2c2ccccc2O3)cc1C (configuration not stated)	HTT ATP protect 4µM, HttQ103 aggreg inconclusive
CCSc1nc(-c2ccccc2)nc(C(Cl)Cl)n1	HttQ103 aggreg 10µM
FC(F)(F)c1cnc(C(c2ccccn2)c2ncn[nH]2)c(Cl)c1 (configuration not stated)	HttQ103 aggreg 13µM
Cc1ccc(C2(c3ccc(C)cc3)CC2C(=O)Nc2ccc([N+](=O)[O-])cc2O)cc1 (configuration not stated)	HttQ103 aggreg 7.08µM
CCCCN(CC)CCCNC(=S)Nc1ccc2nc(N3CCN(C)CC3)cc(C)c2c1	HttQ103 aggreg 28µM
O=C(CN1CCCCCC1)NCc1ccccc1	none
Cn1c(Sc2ccc(Cl)cc2)c(C=O)c2ccccc21	HttQ103 aggreg 7.9µM
CCCCNC(=S)Nc1cccc2cnccc12	HttQ103 aggreg inconclusive
CCN(CC)c1ncnc2ccc(Br)cc12	HttQ103 aggreg 13µM
Cc1cc(-c2ccccc2)nc2cc(C(=O)N(Cc3ccccc3)Cc3ccccc3)nn12	HttQ103 aggreg 13µM
COC(=O)C1(C(=O)OC)C[C@@H]2CON=C2[C@H]1c1ccccc1	HTT ATP protect 20µM! (no result: HttQ103 aggreg)
Cc1cc(SCn2nnc3ccccc3c2=O)nc2ccccc12	none
COc1cc(OC)cc([C@H](CNc2ncnc3c2ncn3[C@@H]2O[C@@H](CO)[C@H](O)[C@@H]2O)c2ccccc2C)c1	none (no result: GLA spleen mod, HttQ103 aggreg, GLA inh pH 4.5)
OCC1O[C@@H](O[C@@H]2C(CO)OC(O)C(O)C2O)C(O)C(O)C1O (some centres not stated)	none (no result: GLA spleen mod, GLA inh pH 4.5)
CCC(c1nnnn1Cc1ccco1)N(CCc1ccccc1)Cc1cc2cc(C)ccc2[nH]c1=O (configuration not stated)	HttQ103 aggreg 28µM
COc1ccc(C(OCCN2CCC[C@H](C(=O)O)C2)(c2ccc(OC)cc2)c2ccc(OC)cc2)cc1	none (no result: HTT ATP protect, HttQ103 aggreg, GLA inh pH 4.5)
CN(C)CCNC(=O)/C(=C/c1ccc(-c2ccc(Cl)cc2)o1)NC(=O)c1ccccc1	HttQ103 aggreg 3.16µM
